TIM10 inh: inhibits growth of TIM10 yeast strain | S. cerevisiae TIM10 strain growth, BacTiter-Glo luminescence, 24 h | inhibition, % at 10 µM | AID 463195 | 330,000 compounds, 1.4% hits;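 active = inhibition of 40% or more at the single tested concentration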;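 also: wild-type TIM10 isogenic control strain grown at permissive 25 °C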
Mdm2-MdmX inh: disrupts the human Mdm2-MdmX interaction. SaOS-2 split-luciferase Mdm2/MdmX complementation, luminescence. inhibition, % at 8 µM. 330,000 compounds, 3% hits;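 active = inhibition of at least 50% at 8 µM in the primary screen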
Target sequence (O15151 whole entry, looked up): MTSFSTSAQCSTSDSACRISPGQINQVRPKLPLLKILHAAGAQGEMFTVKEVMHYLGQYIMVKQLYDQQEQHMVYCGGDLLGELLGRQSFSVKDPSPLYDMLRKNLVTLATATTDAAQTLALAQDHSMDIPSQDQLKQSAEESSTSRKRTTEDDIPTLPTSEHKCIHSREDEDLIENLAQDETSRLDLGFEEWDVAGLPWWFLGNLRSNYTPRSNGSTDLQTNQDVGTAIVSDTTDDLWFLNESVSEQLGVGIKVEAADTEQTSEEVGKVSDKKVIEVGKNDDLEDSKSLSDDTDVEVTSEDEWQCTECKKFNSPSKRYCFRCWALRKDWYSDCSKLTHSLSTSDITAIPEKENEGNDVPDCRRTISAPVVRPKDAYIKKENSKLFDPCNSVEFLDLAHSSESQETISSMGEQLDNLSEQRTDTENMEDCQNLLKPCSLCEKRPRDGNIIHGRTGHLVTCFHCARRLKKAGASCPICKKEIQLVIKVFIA
Target sequence (Q00987 whole entry, looked up): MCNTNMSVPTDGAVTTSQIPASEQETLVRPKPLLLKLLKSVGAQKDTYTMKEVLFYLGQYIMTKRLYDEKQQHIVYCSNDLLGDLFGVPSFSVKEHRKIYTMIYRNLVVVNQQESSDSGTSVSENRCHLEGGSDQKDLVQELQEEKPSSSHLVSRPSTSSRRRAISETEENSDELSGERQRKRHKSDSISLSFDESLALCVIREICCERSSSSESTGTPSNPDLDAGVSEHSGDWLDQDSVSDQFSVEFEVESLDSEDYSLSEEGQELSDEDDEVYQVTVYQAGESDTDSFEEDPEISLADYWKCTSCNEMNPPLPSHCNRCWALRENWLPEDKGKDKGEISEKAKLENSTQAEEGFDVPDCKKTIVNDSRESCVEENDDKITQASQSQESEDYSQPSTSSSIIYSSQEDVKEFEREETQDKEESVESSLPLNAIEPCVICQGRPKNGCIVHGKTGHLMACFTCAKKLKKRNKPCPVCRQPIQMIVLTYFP
MPTP inh: inhibitors of mitochondrial permeability transition pore; isolated mouse mitochondria, Ca2+ swelling absorbance, 30 min; inhibition, % at 10 µM; 360,000 compounds, 1.4% hits;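 active = inhibition of 50% or more, scaled per plate between neutral and stimulator controls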;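 also: 0% = DMSO wells given calcium and 100% = 1 mM EGTA wells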
tim23-1 inh: inhibits growth of tim23-1 mutant yeast. S. cerevisiae tim23-1 growth, BacTiter-Glo luminescence, 24 h. inhibition, % at 20 µM. 330,000 compounds, 1.3% hits. AID 463212;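 active = growth inhibition of the mutant yeast at or above 50%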;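 also: temperature-sensitive mutant grown at 25 °C; plate controls were DMSO-treated mutant yeast for no effect and medium wells lacking yeast for full effect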
tim10-1 inh: growth inhibitors of tim10-1 mutant yeast; S. cerevisiae tim10-1 ts strain growth, BacTiter-Glo, 24 h; inhibition, % at 20 µM; 330,000 compounds, 2.2% hits; AID 463190;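 active = inhibition of at least 40%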;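 also: mutant grown at 25 °C; 0% = DMSO wells with yeast and 100% = wells holding no yeast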
Mdm2 MdmX conf: confirmation of human Mdm2/MdmX interaction inhibitors; shares compounds with Mdm2-MdmX inh; Mdm2-MdmX binding, luminescent assay; inhibition, % at 8 µM; 10,000 compounds, 55% hits; in the data active = inhibition above about 40%
FLuc counter: full-length luciferase inhibition in Mdm2/MdmX counter-screen. 6,200 compounds, 77% hits. inhibition, % at 8 µM. shares compounds with Mdm2-MdmX inh. SaOS-2 full-length luciferase counterscreen, luminescence;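 active = mean inhibition at 8 µM reaching about 37%, which flags the compound as non-specific, limit read from the data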;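 also: p53-null SaOS-2 cells with luciferase driven by a doxycycline-inducible promoter; compound on cells about two nights before reading with doxycycline added after day one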
Numbers without * were called inactive; nt = not tested or not shown; ! = not confirmed by another sample. A selection: hits, their analogues and other compounds. The true share with any hit is near 6.3%.

SMILES	TIM10 inh	Mdm2-MdmX inh	MPTP inh	tim23-1 inh	tim10-1 inh	Mdm2 MdmX conf	FLuc counter
Cc1ccc(-c2nc3ccccc3c(=O)o2)cc1	-1.0	-5.9	-0.6	3.7	2.9	nt	nt
COc1ccc(C2=Nn3c(nnc3-c3ccccc3C(F)(F)F)SC2)cc1OC1CCOC1 (centres undefined)	-3.2	34.3	-0.3	8.0	-0.3	nt	nt
COc1ccc(OC)c(Nc2nc(-c3cccc([N+](=O)[O-])c3)nc3ccccc23)c1	-3.8	59.5*	2.0	12.1	4.6	-4.8	nt
CCc1ccc(-c2nc(CN3CCC(C(=O)NCc4ccccc4OC)CC3)c(C)o2)cc1	19.0	57.0*	48.5	14.3	9.8	24.9	nt
COc1ccccc1/C=C/C(=O)c1c2c(c(C)[nH]c1=O)CCCC2	19.0	85.4*	-0.6	12.9	25.5	99.4*	56.0*
COc1ccc(CNCCC(c2ccc(F)cc2)c2ccc(OC(C)C)cc2)cc1OC (centres undefined)	25.8	92.6*	3.2	13.6	22.9	34.0	75.5*
CC(C)Nc1ccccc1	-0.9	13.9	-0.4	-12.2	-16.6	nt	nt
O=C(CSc1nc(-c2ccccc2)c(-c2ccccc2)[nH]1)NCc1ccco1	20.1	53.4*	1.4	-0.2	15.7	55.8*	73.2*
COc1ccc(OC)c(C(O)c2ncc(-c3cccc4ccccc34)[nH]2)c1 (centres undefined)	nt	nt	1.3	nt	nt	nt	nt
CCOC(=O)c1ccc(NC(=O)NCCc2ccccc2OC)cc1	10.6	-2.2	2.9	13.3	6.5	nt	nt
CC(C)C(=O)N1CCN(c2ccc(NC(=O)c3ccc([N+](=O)[O-])o3)cc2Cl)CC1	nt	nt	2.6	nt	nt	nt	nt
OC[C@@H]1CN(Cc2ccccc2)C[C@H](n2cnc3c(NCc4ccncc4)ncnc32)O1	nt	nt	-0.8	nt	nt	nt	nt
COc1ccc(OCC(O)CN2CCC(CN3C(=O)c4cccc5cccc(c45)C3=O)CC2)cc1 (centres undefined)	-0.9	18.7	18.7	6.6	11.9	nt	nt
COc1ccc(N2CCN(c3cc(C(=O)Nc4cc(OC)c(OC)c(OC)c4)ncn3)CC2)cc1OC	nt	nt	-3.4	nt	nt	nt	nt
Cc1nnc(N2CCCC(C(=O)Nc3cc(F)ccc3F)C2)c2nn(-c3ccccc3)c(C)c12 (centres undefined)	6.0	96.0*	-1.2	-5.8	-4.9	49.9*	73.1*
O=C(Cn1ncc(Cl)c(Cl)c1=O)NC1CCCCC1	4.9	100.3*	1.0	7.4	-7.5	75.5*	56.4*
CCOC(=O)c1c(NC(C)=O)sc2c(OCCN(CC)CC)c(Br)ccc12	18.1	55.2*	0.2	5.0	-1.3	14.4	nt
Cc1ccc2nc(Nc3nc(CSc4nnnn4-c4ccccc4)cc(=O)[nH]3)nc(C)c2c1	6.0	16.2	4.8	-7.2	6.5	nt	nt
CCc1ccc2nc(N(CCCN(C)C)C(=O)c3ccc(C(=O)c4ccccc4)cc3)sc2c1	-0.3	74.3*	2.5	40.0	34.3	20.9	nt
Cc1cccc2sc(NC(=O)c3cc(S(=O)(=O)N(C)C)ccc3N3CCCC3)nc12	-12.6	64.7*	2.1	24.8	38.9	69.8*	44.8*
O=C(C[C@H]1C[C@H](C(=O)N2CCCCC2)[C@@]2(CCc3ccccc3)c3[nH]c4ccc(Cl)cc4c3CCN2C1=O)NCCC1=CCCCC1	-11.9	77.4*	2.1	20.8	3.5	25.4	nt
C=C1C(C(=O)Nc2ccc(OC)cc2)C1C(=O)Nc1ccc(OC)cc1 (centres undefined)	-21.4	71.8*	0.5	-15.1	-1.1	25.2	nt
S=C(NCCN(C1CCCCC1)C1CCCC1)Nc1cccc(Cl)c1	16.4	62.2*	1.7	10.0	20.8	37.4	63.5*
COc1ccccc1C(=O)NCCC(=O)Nc1ccc(S(=O)(=O)N2CC(C)CC(C)C2)cc1 (centres undefined)	0.9	-12.6	-0.2	-1.4	-2.3	nt	nt
O=C(Oc1ccc2ccc(=O)oc2c1)c1ccc([N+](=O)[O-])cc1	26.0	26.6	1.4	16.4	10.1	nt	nt
SMILES	TIM10 inh	Mdm2-MdmX inh	MPTP inh	tim23-1 inh	tim10-1 inh	Mdm2 MdmX conf	FLuc counter
O=C(c1ccc(Br)cc1)c1cc([N+](=O)[O-])ccc1N1CCCCC1	28.5	58.1*	11.5	11.9	32.3	51.7*	95.0*
Cc1cc2sc3ccc(C#CC4(O)CCCCC4)cc3c(=O)c2cc1C	11.7	94.4*	0.4	28.8	22.9	96.8*	54.3*
O=C(/C=C/c1ccco1)NC(=S)Nc1ccc(N2CCCC2)cc1	9.0	61.0*	1.8	18.5	7.7	61.9*	52.2*
CCOC(=O)/C=C/S(=O)(=O)c1ccc(NC(C)=O)cc1	-11.4	68.3*	0.0	-18.5	15.2	52.8*	21.1
CN1CCOc2c1cnn(CCO)c2=O	nt	nt	-0.4	nt	nt	nt	nt
CCCNc1nc2c(c(=O)[nH]c(=O)n2C)n1Cc1cccc(Br)c1	0.0	66.4*	-0.1	-5.9	8.1	35.4	nt
O=C(C[C@H]1C=C[C@@H](NC(=O)c2ccncc2)[C@@H](CO)O1)NCC1CC1	nt	nt	-0.1	nt	nt	nt	nt
COc1ccc(/C=N/NC(=O)c2ccc(Cl)cc2)cc1Cn1cc(Cl)cn1	-7.9	41.1	1.2	-32.3	1.1	nt	nt
Cc1c(CCOC(=O)c2cc([N+](=O)[O-])cc([N+](=O)[O-])c2)sc[n+]1CC(=O)c1ccccc1	29.1	22.5	1.1	6.7	11.7	nt	nt
COc1ccc(NC(=O)Nc2cccc3c2O[C@H](CN(C)Cc2ccc(-c4ccccc4)cc2)[C@@H](C)CN([C@H](C)CO)C3=O)cc1	9.7	90.7*	1.7	-9.7	1.3	63.0*	31.0
COC(=O)[C@]12CCCCC=C1N(Cc1cccc3ccccc13)C(=O)[C@H](CC(=O)N1CCN(C(=O)c3ccco3)CC1)C2	nt	nt	-0.1	nt	nt	nt	nt
Cc1onc(-c2ccccc2)c1C(=O)N1CCC(C)(C(=O)NS(=O)(=O)C2CC2)C1 (centres undefined)	nt	nt	0.8	nt	nt	nt	nt
CCN(CC)C(=O)[C@H]1CC(CC(=O)NC/C=C(\C)CCC=C(C)C)C(=O)N2CCc3c([nH]c4ccc(OC)cc34)[C@]12C (some centres undefined)	6.9	86.6*	-0.8	47.7	22.6	44.9*	58.9*
O=C1Nc2cc(C(=O)NCCCN3CCCC3)ccc2S/C1=C\c1ccccc1	2.7	48.8	8.0	6.8	-1.2	nt	nt
C=CC[C@@H](CC(=O)N[C@H](CO)Cc1ccccc1)C(=O)N[C@@H](COC(=O)[C@@H](CC=C)Cc1ccc(F)cc1)Cc1ccccc1	4.6	70.3*	1.5	1.2	4.2	15.6	nt
CC1=C2C3OC(=O)C(C)C3CCC2(C)C=C(Br)C1=O (centres undefined)	nt	nt	0.3	nt	nt	nt	nt

Assay outcomes: PubChem, Sanford-Burnham Center for Chemical Genomics
